Assays:
[1] = biological target: T1, Dual specificity mitogen-activated protein kinase kinase 6 (Homo sapiens) (UniProt P52564); conditions: at 1 µM
T1 sequence (whole entry): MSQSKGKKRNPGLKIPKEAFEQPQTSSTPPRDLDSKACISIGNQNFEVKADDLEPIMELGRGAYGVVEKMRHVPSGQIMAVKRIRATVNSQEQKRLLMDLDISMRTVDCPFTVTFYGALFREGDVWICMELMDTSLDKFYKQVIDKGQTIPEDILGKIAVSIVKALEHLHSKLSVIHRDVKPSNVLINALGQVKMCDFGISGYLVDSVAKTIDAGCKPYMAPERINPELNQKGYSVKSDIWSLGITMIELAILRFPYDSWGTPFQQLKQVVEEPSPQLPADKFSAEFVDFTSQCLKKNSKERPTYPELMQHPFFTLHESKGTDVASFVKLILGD

[2] = biological target: T1, Dual specificity mitogen-activated protein kinase kinase 6 (Homo sapiens); conditions: at 10 µM
[3] = biological target: T2, Dual specificity mitogen-activated protein kinase kinase 7 (Homo sapiens) (UniProt O14733); conditions: at 1 µM
T2 sequence (whole entry): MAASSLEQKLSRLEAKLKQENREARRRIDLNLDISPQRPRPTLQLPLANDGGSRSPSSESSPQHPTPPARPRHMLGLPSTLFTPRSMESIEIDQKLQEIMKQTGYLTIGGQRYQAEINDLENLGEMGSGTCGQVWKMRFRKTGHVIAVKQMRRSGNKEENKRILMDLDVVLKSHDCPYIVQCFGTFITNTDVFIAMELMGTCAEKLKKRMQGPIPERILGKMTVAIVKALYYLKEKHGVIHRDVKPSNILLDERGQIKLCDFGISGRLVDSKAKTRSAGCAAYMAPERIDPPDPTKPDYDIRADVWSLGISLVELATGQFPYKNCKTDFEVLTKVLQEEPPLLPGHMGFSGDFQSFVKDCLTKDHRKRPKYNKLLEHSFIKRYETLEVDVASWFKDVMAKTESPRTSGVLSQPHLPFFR

[4] = biological target: T2, Dual specificity mitogen-activated protein kinase kinase 7 (Homo sapiens); conditions: at 10 µM
[5] = biological target: Myosin light chain kinase, smooth muscle (Homo sapiens) (UniProt Q15746); conditions: at 1 µM
[6] = biological target: Myosin light chain kinase, smooth muscle (Homo sapiens) (UniProt Q15746); conditions: at 10 µM
[7] = biological target: Mitogen-activated protein kinase kinase kinase 9 (Homo sapiens) (UniProt P80192); conditions: at 1 µM
[8] = biological target: Mitogen-activated protein kinase kinase kinase 9 (Homo sapiens) (UniProt P80192); conditions: at 10 µM
[9] = biological target: Serine/threonine-protein kinase MRCK alpha (Homo sapiens) (UniProt Q5VT25); conditions: at 1 µM
[10] = biological target: Serine/threonine-protein kinase MRCK alpha (Homo sapiens) (UniProt Q5VT25); conditions: at 10 µM
[11] = biological target: Serine/threonine-protein kinase MRCK beta (Homo sapiens) (UniProt Q9Y5S2); conditions: at 1 µM
[12] = biological target: Serine/threonine-protein kinase MRCK beta (Homo sapiens) (UniProt Q9Y5S2); conditions: at 10 µM
[13] = biological target: Ribosomal protein S6 kinase alpha-5 (Homo sapiens) (UniProt O75582); conditions: at 1 µM
[14] = biological target: Ribosomal protein S6 kinase alpha-5 (Homo sapiens) (UniProt O75582); conditions: at 10 µM
[15] = biological target: Ribosomal protein S6 kinase alpha-4 (Homo sapiens) (UniProt O75676); conditions: at 1 µM
[16] = biological target: SRSF protein kinase 3 (Homo sapiens) (UniProt Q9UPE1); conditions: at 1 µM
[17] = biological target: SRSF protein kinase 3 (Homo sapiens) (UniProt Q9UPE1); conditions: at 10 µM
[18] = biological target: T3, Serine/threonine-protein kinase 4 (Homo sapiens) (UniProt Q13043); conditions: at 1 µM
T3 sequence (whole entry): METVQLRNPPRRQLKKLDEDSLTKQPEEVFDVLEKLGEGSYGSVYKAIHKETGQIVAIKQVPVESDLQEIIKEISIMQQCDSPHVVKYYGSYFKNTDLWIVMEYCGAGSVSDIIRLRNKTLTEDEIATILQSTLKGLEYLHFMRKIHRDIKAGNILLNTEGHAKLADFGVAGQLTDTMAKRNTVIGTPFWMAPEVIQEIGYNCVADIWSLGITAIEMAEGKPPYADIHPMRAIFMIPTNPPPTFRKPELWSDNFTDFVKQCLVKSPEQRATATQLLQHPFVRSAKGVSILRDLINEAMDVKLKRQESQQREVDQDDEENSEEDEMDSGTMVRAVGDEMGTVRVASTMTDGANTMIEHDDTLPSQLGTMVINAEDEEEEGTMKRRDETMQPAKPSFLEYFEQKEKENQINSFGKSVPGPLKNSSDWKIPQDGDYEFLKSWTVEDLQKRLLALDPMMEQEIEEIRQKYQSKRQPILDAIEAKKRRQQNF

[19] = biological target: T3, Serine/threonine-protein kinase 4 (Homo sapiens); conditions: at 10 µM
[20] = biological target: Ribosomal protein S6 kinase alpha-4 (Homo sapiens) (UniProt O75676); conditions: at 10 µM

Chain of Ribosomal protein S6 kinase alpha-4 (Homo sapiens) (O75676 whole entry, looked up): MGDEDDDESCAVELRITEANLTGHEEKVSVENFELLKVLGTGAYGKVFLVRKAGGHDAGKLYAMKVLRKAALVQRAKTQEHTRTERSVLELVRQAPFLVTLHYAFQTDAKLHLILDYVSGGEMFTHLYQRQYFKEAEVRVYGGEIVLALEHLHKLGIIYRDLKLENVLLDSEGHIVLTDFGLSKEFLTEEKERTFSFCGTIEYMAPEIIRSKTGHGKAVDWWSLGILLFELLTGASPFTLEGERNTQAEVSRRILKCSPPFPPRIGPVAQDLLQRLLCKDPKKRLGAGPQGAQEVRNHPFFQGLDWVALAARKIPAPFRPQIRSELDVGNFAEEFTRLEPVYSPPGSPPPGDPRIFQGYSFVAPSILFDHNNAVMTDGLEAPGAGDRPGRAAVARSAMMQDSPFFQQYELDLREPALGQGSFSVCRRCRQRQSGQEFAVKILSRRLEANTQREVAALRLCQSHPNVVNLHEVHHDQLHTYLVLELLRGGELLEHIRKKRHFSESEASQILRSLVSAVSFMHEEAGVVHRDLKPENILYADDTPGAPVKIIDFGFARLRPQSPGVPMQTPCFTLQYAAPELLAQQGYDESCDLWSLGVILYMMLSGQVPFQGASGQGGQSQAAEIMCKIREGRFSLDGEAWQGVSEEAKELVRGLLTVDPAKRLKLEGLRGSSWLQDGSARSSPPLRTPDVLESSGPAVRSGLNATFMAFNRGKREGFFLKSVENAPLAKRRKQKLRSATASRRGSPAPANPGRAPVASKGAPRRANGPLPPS
Chain of Myosin light chain kinase, smooth muscle (Homo sapiens) (Q15746 whole entry): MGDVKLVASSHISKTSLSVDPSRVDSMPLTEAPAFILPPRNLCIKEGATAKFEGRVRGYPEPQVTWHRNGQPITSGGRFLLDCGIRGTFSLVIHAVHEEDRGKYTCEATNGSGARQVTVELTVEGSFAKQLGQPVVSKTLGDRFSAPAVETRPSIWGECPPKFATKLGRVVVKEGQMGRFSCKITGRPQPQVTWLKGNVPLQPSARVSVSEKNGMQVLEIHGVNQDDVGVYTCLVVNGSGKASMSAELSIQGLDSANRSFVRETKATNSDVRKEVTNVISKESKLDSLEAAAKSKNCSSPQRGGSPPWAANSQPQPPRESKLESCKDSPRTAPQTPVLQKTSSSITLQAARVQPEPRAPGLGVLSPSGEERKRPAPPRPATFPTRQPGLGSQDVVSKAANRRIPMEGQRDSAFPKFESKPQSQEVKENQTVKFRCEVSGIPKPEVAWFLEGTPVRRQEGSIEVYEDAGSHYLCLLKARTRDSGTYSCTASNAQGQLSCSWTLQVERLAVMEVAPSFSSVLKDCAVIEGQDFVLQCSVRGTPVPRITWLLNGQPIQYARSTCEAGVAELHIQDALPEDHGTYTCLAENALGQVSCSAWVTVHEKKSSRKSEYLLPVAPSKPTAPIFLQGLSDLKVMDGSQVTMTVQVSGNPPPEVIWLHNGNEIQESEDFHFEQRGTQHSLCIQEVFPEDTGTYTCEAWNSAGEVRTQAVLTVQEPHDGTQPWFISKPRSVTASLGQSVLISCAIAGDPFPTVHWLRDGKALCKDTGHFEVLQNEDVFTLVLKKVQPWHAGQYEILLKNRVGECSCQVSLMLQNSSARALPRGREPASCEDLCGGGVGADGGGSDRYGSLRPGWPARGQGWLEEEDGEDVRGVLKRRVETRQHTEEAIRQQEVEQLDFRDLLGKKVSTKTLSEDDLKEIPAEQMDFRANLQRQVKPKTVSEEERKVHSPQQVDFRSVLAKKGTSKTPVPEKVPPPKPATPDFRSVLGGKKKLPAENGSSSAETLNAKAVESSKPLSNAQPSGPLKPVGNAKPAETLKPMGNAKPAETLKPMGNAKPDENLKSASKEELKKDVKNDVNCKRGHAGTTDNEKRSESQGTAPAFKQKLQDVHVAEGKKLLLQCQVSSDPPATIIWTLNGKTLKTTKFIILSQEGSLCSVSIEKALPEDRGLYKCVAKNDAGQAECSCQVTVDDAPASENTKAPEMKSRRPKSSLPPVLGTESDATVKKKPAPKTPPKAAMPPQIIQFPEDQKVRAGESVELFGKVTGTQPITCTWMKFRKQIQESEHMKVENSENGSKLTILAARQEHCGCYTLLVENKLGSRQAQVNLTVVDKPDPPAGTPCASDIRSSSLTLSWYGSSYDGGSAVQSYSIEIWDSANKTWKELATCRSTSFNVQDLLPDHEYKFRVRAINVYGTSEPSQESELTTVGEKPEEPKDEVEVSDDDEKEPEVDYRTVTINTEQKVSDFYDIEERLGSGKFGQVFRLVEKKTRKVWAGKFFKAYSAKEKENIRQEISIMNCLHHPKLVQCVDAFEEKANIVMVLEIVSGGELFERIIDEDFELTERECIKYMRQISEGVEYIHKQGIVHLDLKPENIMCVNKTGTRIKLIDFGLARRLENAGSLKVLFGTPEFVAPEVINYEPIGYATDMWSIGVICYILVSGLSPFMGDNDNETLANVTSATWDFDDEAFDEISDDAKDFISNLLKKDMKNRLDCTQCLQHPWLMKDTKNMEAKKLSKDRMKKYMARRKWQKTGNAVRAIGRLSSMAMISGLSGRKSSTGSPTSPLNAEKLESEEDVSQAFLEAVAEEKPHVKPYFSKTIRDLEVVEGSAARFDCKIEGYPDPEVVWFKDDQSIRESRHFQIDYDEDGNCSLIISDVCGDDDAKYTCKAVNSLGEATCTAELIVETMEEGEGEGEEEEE
Chain of Serine/threonine-protein kinase MRCK alpha (Homo sapiens) (Q5VT25 whole entry): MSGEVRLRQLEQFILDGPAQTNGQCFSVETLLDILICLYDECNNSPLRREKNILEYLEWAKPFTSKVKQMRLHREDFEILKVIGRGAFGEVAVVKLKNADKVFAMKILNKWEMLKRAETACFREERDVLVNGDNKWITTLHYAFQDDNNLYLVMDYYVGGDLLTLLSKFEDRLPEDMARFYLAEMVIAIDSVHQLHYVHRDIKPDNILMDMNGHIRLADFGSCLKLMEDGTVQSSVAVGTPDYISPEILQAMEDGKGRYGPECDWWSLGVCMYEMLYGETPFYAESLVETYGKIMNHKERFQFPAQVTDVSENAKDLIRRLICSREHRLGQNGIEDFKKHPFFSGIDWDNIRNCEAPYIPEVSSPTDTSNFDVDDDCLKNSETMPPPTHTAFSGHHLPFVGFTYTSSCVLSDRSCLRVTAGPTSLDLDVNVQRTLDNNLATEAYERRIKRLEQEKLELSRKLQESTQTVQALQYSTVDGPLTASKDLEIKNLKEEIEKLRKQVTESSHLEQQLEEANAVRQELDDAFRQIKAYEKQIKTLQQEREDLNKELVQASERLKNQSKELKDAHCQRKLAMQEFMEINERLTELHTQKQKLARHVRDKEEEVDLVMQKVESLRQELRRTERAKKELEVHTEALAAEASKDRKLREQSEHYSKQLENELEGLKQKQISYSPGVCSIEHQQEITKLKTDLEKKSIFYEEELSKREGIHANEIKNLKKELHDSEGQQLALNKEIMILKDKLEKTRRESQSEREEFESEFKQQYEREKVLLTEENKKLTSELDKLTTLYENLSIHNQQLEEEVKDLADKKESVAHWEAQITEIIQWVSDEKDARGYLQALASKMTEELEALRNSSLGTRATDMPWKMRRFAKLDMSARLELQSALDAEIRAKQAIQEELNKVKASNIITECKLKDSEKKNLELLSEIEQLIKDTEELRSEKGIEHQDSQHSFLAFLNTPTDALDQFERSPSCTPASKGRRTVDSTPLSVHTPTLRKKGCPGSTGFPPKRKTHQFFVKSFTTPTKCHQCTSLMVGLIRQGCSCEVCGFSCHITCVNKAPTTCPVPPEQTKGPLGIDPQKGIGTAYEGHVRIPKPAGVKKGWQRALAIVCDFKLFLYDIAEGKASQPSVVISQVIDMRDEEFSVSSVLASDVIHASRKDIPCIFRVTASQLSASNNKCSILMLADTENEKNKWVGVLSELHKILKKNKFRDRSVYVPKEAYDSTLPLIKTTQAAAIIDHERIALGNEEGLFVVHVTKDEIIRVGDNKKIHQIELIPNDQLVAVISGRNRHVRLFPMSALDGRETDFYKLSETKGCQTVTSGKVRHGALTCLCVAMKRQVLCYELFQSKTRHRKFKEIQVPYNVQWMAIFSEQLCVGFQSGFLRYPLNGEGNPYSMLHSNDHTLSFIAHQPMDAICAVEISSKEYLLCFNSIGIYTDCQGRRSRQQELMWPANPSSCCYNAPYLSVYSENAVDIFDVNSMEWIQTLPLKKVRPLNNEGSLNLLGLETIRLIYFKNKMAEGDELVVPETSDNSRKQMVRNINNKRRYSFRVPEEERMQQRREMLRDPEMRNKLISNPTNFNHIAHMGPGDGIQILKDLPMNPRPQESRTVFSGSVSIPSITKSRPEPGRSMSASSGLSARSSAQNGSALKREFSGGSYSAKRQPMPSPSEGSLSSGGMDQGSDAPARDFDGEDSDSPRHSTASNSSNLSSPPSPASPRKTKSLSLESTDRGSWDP
Chain of SRSF protein kinase 3 (Homo sapiens) (Q9UPE1 whole entry): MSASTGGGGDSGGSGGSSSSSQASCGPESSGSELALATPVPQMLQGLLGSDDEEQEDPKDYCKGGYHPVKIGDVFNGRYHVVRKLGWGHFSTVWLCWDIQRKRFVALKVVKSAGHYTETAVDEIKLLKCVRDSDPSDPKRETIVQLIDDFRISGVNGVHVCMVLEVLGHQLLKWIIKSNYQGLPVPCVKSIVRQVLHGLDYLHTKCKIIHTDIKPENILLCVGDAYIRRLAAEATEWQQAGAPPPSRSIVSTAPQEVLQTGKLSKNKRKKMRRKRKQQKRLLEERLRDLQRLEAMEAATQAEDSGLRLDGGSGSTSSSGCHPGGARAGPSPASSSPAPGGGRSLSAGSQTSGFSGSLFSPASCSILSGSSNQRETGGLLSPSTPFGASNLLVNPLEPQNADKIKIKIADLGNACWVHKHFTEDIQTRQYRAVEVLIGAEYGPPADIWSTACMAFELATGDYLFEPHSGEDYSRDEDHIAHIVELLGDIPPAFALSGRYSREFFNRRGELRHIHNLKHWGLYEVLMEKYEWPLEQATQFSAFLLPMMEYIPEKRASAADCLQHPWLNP

Row | Compound | residual activity [1] [%] | residual activity [2] [%] | residual activity [3] [%] | residual activity [4] [%] | residual activity [5] [%] | residual activity [6] [%] | residual activity [7] [%] | residual activity [8] [%] | residual activity [9] [%] | residual activity [10] [%] | residual activity [11] [%] | residual activity [12] [%] | residual activity [13] [%] | residual activity [14] [%] | residual activity [15] [%] | residual activity [16] [%] | residual activity [17] [%] | residual activity [18] [%] | residual activity [19] [%] | residual activity [20] [%]
1 | CC(C)(C)n1nc(Cc2cccc3ccccc23)c2c(N)ncnc21 | 57 | 38 | 98 | 94 | 73 | 87 | 68 | 18 | 95 | 119 | 99 | 86 | 120 | 93 | 95 | 116 | 80 | 90 | 58 | –
2 | O=c1cc(N2CCOCC2)oc2c1ccc1ccccc12 | 92 | 86 | 102 | 94 | 92 | 77 | 96 | 101 | 105 | 99 | 95 | 78 | 125 | 103 | – | – | 70 | 91 | 97 | 105
3 | COc1cc2nccc(Oc3ccc(NC(=S)NC(=O)c4ccccc4C)cc3)c2cc1OC | 65 | 71 | 93 | 87 | 67 | 80 | 63 | 41 | – | 124 | 84 | 67 | 137 | 102 | 87 | – | – | 81 | 86 | 93
4 | Nc1n[nH]c2nc3ccccc3nc12 | 95 | 84 | 88 | 81 | 95 | 69 | 82 | 41 | – | – | 86 | 92 | – | 86 | – | – | – | 76 | 94 | –
5 | COc1cc2nccc(Oc3ccc(NC(=O)Nc4cc(C)on4)c(Cl)c3)c2cc1OC | 49 | 21 | – | – | 66 | 61 | – | 61 | – | 102 | – | – | 107 | 80 | – | – | – | – | 56 | –
6 | Cc1cc(C)c(/C=C2\C(=O)Nc3ccccc32)[nH]1 | 60 | 76 | – | – | 32 | 39 | – | – | – | – | 99 | – | – | – | 61 | 99 | – | 51 | 20 | 39
7 | O=C(Nc1ccc(Cl)cc1)c1ccccc1NCc1ccncc1 | – | – | – | – | – | – | 99 | – | – | – | – | – | – | – | – | – | – | – | – | 101
8 | NC(=O)c1cccc(-c2cc(Nc3ccc(OC(F)(F)F)cc3)ncn2)c1 | 144 | 95 | – | – | 88 | – | 95 | 87 | – | 145 | – | – | – | – | – | – | – | – | – | –
9 | CC(C)c1nn(-c2c(Cl)cccc2Cl)c2nc(Cc3ccc(OCCO)cc3)[nH]c(=O)c12 | – | 90 | 84 | 77 | 105 | 99 | 86 | 48 | 106 | 102 | 97 | 83 | 128 | 91 | 94 | 87 | 76 | 80 | 68 | 84
10 | O=S(=O)(c1cccc2cnccc12)N1CCCNCC1 | – | 81 | 85 | – | – | – | – | 84 | – | – | – | – | – | 41 | 58 | – | – | – | – | 21
11 | CN([C@@H](Cc1ccc(OS(=O)(=O)c2cccc3cnccc23)cc1)C(=O)N1CCN(c2ccccc2)CC1)S(=O)(=O)c1cccc2cnccc12 | – | 124 | – | – | 100 | 72 | – | – | – | – | – | – | – | – | – | 100 | – | – | – | –
12 | O=C(c1cc2cc(O)ccc2[nH]1)c1cc2cc(O)ccc2[nH]1 | 112 | – | 113 | 63 | 70 | 35 | 16 | 4 | – | 78 | 77 | 82 | – | – | 67 | – | – | 39 | 14 | 27
13 | CCOC(=O)c1c(C)[nH]c(/C=C2\C(=O)Nc3ccccc32)c1C | 85 | – | 84 | 85 | 90 | 78 | 43 | 39 | – | – | 91 | 83 | – | 97 | 87 | 95 | 90 | – | – | 91
14 | COc1ccc(Cl)cc1NC(=O)Nc1cc(C)nc2ccccc12 | – | – | 87 | 99 | 83 | 71 | 91 | 100 | – | – | 87 | 76 | – | – | – | – | – | 93 | 79 | 95
15 | Oc1cccc(-c2nc(N3CCOCC3)c3oc4ncccc4c3n2)c1 | 91 | – | – | – | 71 | 72 | 90 | 99 | 97 | 91 | 91 | 85 | 130 | 90 | – | – | 92 | 97 | 97 | –
16 | CN(C)S(=O)(=O)c1ccc2c(c1)/C(=C/c1cc3c([nH]1)CCCC3)C(=O)N2 | 91 | – | 82 | 95 | – | 88 | 84 | 64 | – | – | – | – | 115 | 125 | – | 98 | 77 | 23 | 2 | 94
17 | Cn1sc(=O)n(Cc2ccccc2)c1=O | – | – | – | – | 90 | 91 | 92 | 88 | 98 | 92 | 73 | 81 | – | – | 96 | – | – | – | – | 85
18 | O=c1cc(N2CCOCC2)oc2c(-c3ccccc3)cccc12 | 72 | – | – | 76 | – | – | – | – | – | – | – | 65 | – | – | – | – | – | – | – | –

— ChEMBL document CHEMBL2218924, “A broad activity screen in support of a chemogenomic map for kinase signalling research and drug discovery” (Biochem J, 2013)
